# The full list was thinned out, with the strongest signals kept by preference.
# Columns and labels:
# Assay in all cases: glycan array binding signal (z-score within array); higher = stronger binding
# Settings in all cases: glycan notation: IUPAC condensed, linker removed
# Fuc(a1-2)Gal(b1-4)Glc6S = target: Fuc(a1-2)Gal(b1-4)Glc6S
# Summary of the method: (§1)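 Arrays were curated from the Consortium for Functional Glycomics database, 3228 in total, and kept only where the protein sequence was available. Binding is expressed as a within-array Z-score. This score was averaged across arrays of the same protein sequence at different concentrations or buffers and across linkers, and negative values can be read as non-binding.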
# [1] = target: Fuc(a1-2)Gal(b1-4)GlcNAc(b1-3)Gal(b1-4)GlcNAc
# Summary of the method: as §1
# [2] = target: Fuc(a1-2)Gal(b1-4)GlcNAc(b1-3)Gal(b1-4)GlcNAc(b1-2)Man(a1-3)[Fuc(a1-2)Gal(b1-4)GlcNAc(b1-3)Gal(b1-4)GlcNAc(b1-2)Man(a1-6)]Man(b1-4)GlcNAc(b1-4)GlcNAc
# Summary of the method: as §1
# [3] = target: Fuc(a1-2)Gal(b1-4)GlcNAc(b1-3)Gal(b1-4)GlcNAc(b1-3)Gal(b1-4)GlcNAc
# Summary of the method: as §1
# [4] = target: Fuc(a1-2)Gal(b1-4)GlcNAc(b1-3)GalNAc
# Summary of the method: as §1
# [5] = target: Fuc(a1-2)Gal(b1-4)GlcNAc(b1-6)GalNAc
# Summary of the method: as §1
# [6] = target: Fuc(a1-2)Gal(b1-4)[Fuc(a1-3)]GlcNAc(b1-2)Man(a1-3)[Fuc(a1-2)Gal(b1-4)[Fuc(a1-3)]GlcNAc(b1-2)Man(a1-6)]Man(b1-4)GlcNAc(b1-4)[Fuc(a1-6)]GlcNAc
# Summary of the method: as §1
# [7] = target: Fuc(a1-2)Gal(b1-4)[Fuc(a1-3)]GlcNAc(b1-2)[Fuc(a1-2)Gal(b1-4)[Fuc(a1-3)]GlcNAc(b1-4)]Man(a1-3)[Fuc(a1-2)Gal(b1-4)[Fuc(a1-3)]GlcNAc(b1-2)Man(a1-6)]Man(b1-4)GlcNAc(b1-4)GlcNAc
# Summary of the method: as §1
# [8] = target: Fuc(a1-2)Gal(b1-4)[Fuc(a1-3)]GlcNAc(b1-3)Gal(b1-4)[Fuc(a1-3)]GlcNAc
# Summary of the method: as §1
# [9] = target: Fuc(a1-2)Gal(b1-4)[Fuc(a1-3)]GlcNAc(b1-3)Gal(b1-4)[Fuc(a1-3)]GlcNAc(b1-3)Gal(b1-4)[Fuc(a1-3)]GlcNAc
# Summary of the method: as §1
# [10] = target: Fuc(a1-2)[Gal(a1-3)]Gal(b1-3)GalNAc(b1-3)Gal(a1-4)Gal(b1-4)Glc
# Summary of the method: as §1
# [11] = target: Fuc(a1-2)[Gal(a1-3)]Gal(b1-3)GlcNAc(b1-2)Man(a1-3)[Fuc(a1-2)[Gal(a1-3)]Gal(b1-3)GlcNAc(b1-2)Man(a1-6)]Man(b1-4)GlcNAc(b1-4)[Fuc(a1-6)]GlcNAc
# Summary of the method: as §1
# [12] = target: Fuc(a1-2)[Gal(a1-3)]Gal(b1-4)[Fuc(a1-3)]GlcNAc(b1-3)GalNAc
# Summary of the method: as §1
# [13] = target: Fuc(a1-2)[GalNAc(a1-3)]Gal(b1-4)GlcNAc(b1-3)Gal(b1-4)GlcNAc(b1-3)Gal(b1-4)GlcNAc
# Summary of the method: as §1
# [14] = target: Fuc(a1-2)[GalNAc(a1-4)]Gal(b1-4)GlcNAc
# Summary of the method: as §1
# [15] = target: Fuc(a1-3)[Gal(b1-4)]GlcNAc(b1-3)Gal(b1-4)[Fuc(a1-3)]GlcNAc(b1-3)Gal(b1-4)[Fuc(a1-3)]GlcNAc
# Summary of the method: as §1
# Gal(b1-3)GalNAc = target: Gal(b1-3)GalNAc
# Summary of the method: as §1
# [16] = target: Gal(b1-3)GlcNAc(a1-3)Gal(b1-4)GlcNAc
# Summary of the method: as §1
# [17] = target: Gal(b1-3)GlcNAc(b1-3)Gal(b1-4)[Fuc(a1-3)]GlcNAc
# Summary of the method: as §1
# [18] = target: Gal(b1-3)GlcNAc(b1-3)GalNAc
# Summary of the method: as §1
# [19] = target: Gal(b1-3)GlcNAc(b1-6)[Gal(b1-3)]GalNAc
# Summary of the method: as §1
# [20] = target: Gal(b1-3)[Fuc(a1-4)]GlcNAc(b1-3)Gal(b1-3)[Fuc(a1-4)]GlcNAc
# Summary of the method: as §1
# [21] = target: Gal(b1-3)[Fuc(a1-4)]GlcNAc(b1-3)Gal(b1-4)[Fuc(a1-3)]GlcNAc
# Summary of the method: as §1
# [22] = target: Gal(b1-3)[Neu5Ac(a2-6)]GalNAc
# Summary of the method: as §1
# [23] = target: Gal(b1-4)GalNAc(b1-3)[Fuc(a1-2)]Gal(b1-4)GlcNAc
# Summary of the method: as §1
# Gal(b1-4)Glc = target: Gal(b1-4)Glc
# Summary of the method: as §1
# Gal(b1-4)GlcNAc(b1-2)Man = target: Gal(b1-4)GlcNAc(b1-2)Man
# Summary of the method: as §1
# [24] = target: Gal(b1-4)GlcNAc(b1-3)Gal(b1-4)GlcNAc(b1-3)[Gal(b1-4)GlcNAc(b1-3)Gal(b1-4)GlcNAc(b1-6)]GalNAc
# Summary of the method: as §1
# [25] = target: Gal(b1-4)GlcNAc(b1-3)Gal(b1-4)[Fuc(a1-3)]GlcNAc(b1-3)Gal(b1-4)[Fuc(a1-3)]GlcNAc
# Summary of the method: as §1
# Gal4S(b1-4)GlcNAc = target: Gal4S(b1-4)GlcNAc
# Summary of the method: as §1
binder,measurement,setting,value
LecB PA7 (Pseudomonas aeruginosa) (protein) MATQGVFTLPANTRFGVTAFANSSATQTVKVLVNNETAATFTGQSTNNAVIGSQVLNSGGGGKVQIQVSVNGRSSDLVSAQVILANELNVALVGSEDSTDNDYNDAVVVINWPLG,glycan array binding signal (z-score),Fuc(a1-2)Gal(b1-4)Glc6S,1.89
same,glycan array binding signal (z-score),[1],3.5
same,glycan array binding signal (z-score),[2],10.1
same,glycan array binding signal (z-score),[3],3.71
same,glycan array binding signal (z-score),[4],0.923
same,glycan array binding signal (z-score),[5],0.819
same,glycan array binding signal (z-score),[6],5.18
same,glycan array binding signal (z-score),[7],-0.08
same,glycan array binding signal (z-score),[8],4.93
same,glycan array binding signal (z-score),[9],4.08
same,glycan array binding signal (z-score),[10],-0.43
same,glycan array binding signal (z-score),[11],0.145
same,glycan array binding signal (z-score),[12],0.197
same,glycan array binding signal (z-score),[13],-0.381
same,glycan array binding signal (z-score),[14],1.57
same,glycan array binding signal (z-score),[15],3.54
same,glycan array binding signal (z-score),Gal(b1-3)GalNAc,-0.403
same,glycan array binding signal (z-score),[16],-0.51
same,glycan array binding signal (z-score),[17],1.8
same,glycan array binding signal (z-score),[18],-0.499
same,glycan array binding signal (z-score),[19],-0.412
same,glycan array binding signal (z-score),[20],3.31
same,glycan array binding signal (z-score),[21],3.44
same,glycan array binding signal (z-score),[22],-0.511
same,glycan array binding signal (z-score),[23],-0.478
same,glycan array binding signal (z-score),Gal(b1-4)Glc,-0.502
same,glycan array binding signal (z-score),Gal(b1-4)GlcNAc(b1-2)Man,-0.495
same,glycan array binding signal (z-score),[24],-0.495
same,glycan array binding signal (z-score),[25],2.05
same,glycan array binding signal (z-score),Gal4S(b1-4)GlcNAc,-0.478
